# The full list was thinned out, with the strongest signals kept by preference.
# B1: Dectin-1 (Mus musculus), Q6QLQ4 (protein)
# chain: GHNSGRNPEEKDNFLSRNKENHKPTESSLDEKVAPSKASQTTGGFSQPCLPNWIMHGKSCYLFSFSGNSWYGSKRHCSQLGAHLLKIDNSKEFEFIESQTSSHRINAFWIGLSRNQSEGPWFWEDGSAFFPNSFQVRNTAPQESLLHNCVWIHGSEVYNQICNTSSYSICEKEL
# Legend:
# Assay in all cases: glycan array binding signal (z-score within array); higher = stronger binding
# Settings in all cases: glycan notation: IUPAC condensed, linker removed
# [1] = biological target: 3dGal(b1-3)[Fuc(a1-4)]Glc
# How it was run: (§1)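 Columns mapping to the same glycan were averaged after glycan names were converted to IUPAC-condensed notation. The data come from 3228 arrays in the Consortium for Functional Glycomics database, limited to those with an available protein sequence. Binding is reported as a within-array Z-score averaged across arrays of one protein sequence and across linkers.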
# [2] = biological target: Ara(a1-5)Ara(a1-5)Ara(a1-5)Ara(a1-5)Ara(a1-5)Ara(a1-5)Ara
# How it was run: as §1
# Fuc(a1-6)GlcNAc = biological target: Fuc(a1-6)GlcNAc
# How it was run: as §1
# [3] = biological target: Gal(b1-3)GalNAc(b1-4)[Neu5Ac(a2-3)]Gal(b1-4)Glc
# How it was run: as §1
# Gal(b1-3)GlcNAc = biological target: Gal(b1-3)GlcNAc
# How it was run: as §1
# [4] = biological target: Gal(b1-3)GlcNAc(b1-3)[Fuc(a1-3)[Gal(b1-4)]GlcNAc(b1-6)]Gal(b1-4)]GlcNAc(b1-6)[Gal(b1-4)]GlcNAc(b1-3)]Gal(b1-4)Glc
# How it was run: as §1
# Gal3S(b1-4)GlcNAc = biological target: Gal3S(b1-4)GlcNAc
# How it was run: as §1
# Glc(a1-2)Glc(a1-2)Glc = biological target: Glc(a1-2)Glc(a1-2)Glc
# How it was run: as §1
# Glc(a1-4)Glc(a1-6)Glc = biological target: Glc(a1-4)Glc(a1-6)Glc
# How it was run: as §1
# Glc(a1-6)Glc(a1-6)Glc = biological target: Glc(a1-6)Glc(a1-6)Glc
# How it was run: as §1
# [5] = biological target: Glc(b1-3)Glc(b1-3)Glc(b1-3)Glc(b1-3)Glc(b1-3)Glc(b1-3)Glc(b1-3)Glc(b1-3)Glc(b1-3)Glc(b1-3)Glc
# How it was run: as §1
# [6] = biological target: Glc(b1-3)Glc(b1-3)Glc(b1-3)Glc(b1-3)Glc(b1-3)Glc(b1-3)Glc(b1-3)Glc(b1-3)Glc(b1-3)Glc(b1-3)Glc(b1-3)Glc
# How it was run: as §1
# [7] = biological target: Glc(b1-3)Glc(b1-3)Glc(b1-3)Glc(b1-3)Glc(b1-3)Glc(b1-3)Glc(b1-3)Glc(b1-3)Glc(b1-3)Glc(b1-3)Glc(b1-3)Glc(b1-3)Glc
# How it was run: as §1
# Glc(b1-3)Glc(b1-4)Glc = biological target: Glc(b1-3)Glc(b1-4)Glc
# How it was run: as §1
# [8] = biological target: Glc(b1-3)Glc(b1-4)Glc(b1-4)Glc
# How it was run: as §1
# [9] = biological target: Glc(b1-4)Glc(b1-4)Glc(b1-4)Glc(b1-4)Glc(b1-4)Glc(b1-4)Glc(b1-4)Glc(b1-4)Glc(b1-4)Glc(b1-4)Glc
# How it was run: as §1
# GlcA(b1-3)Gal = biological target: GlcA(b1-3)Gal
# How it was run: as §1
# [10] = biological target: GlcA3S(b1-3)Gal(b1-4)GlcNAc(b1-3)Gal(b1-4)Glc
# How it was run: as §1
# GlcNAc(b1-3)Gal(b1-4)Glc = biological target: GlcNAc(b1-3)Gal(b1-4)Glc
# How it was run: as §1
# [11] = biological target: Man(a1-2)Man(a1-2)Man(a1-3)[Man(a1-2)Man(a1-6)[Man(a1-3)]Man(a1-6)]Man(b1-4)GlcNAc(b1-4)GlcNAc
# How it was run: as §1
# [12] = biological target: Man(b1-4)Man(b1-4)Man(b1-4)Man(b1-4)Man
# How it was run: as §1
# [13] = biological target: Neu(a2-3)Gal(b1-4)[Fuc(a1-3)]GlcNAc(b1-3)Gal(b1-4)Glc
# How it was run: as §1
# [14] = biological target: Neu5Ac(a2-3)Gal(b1-3)GalNAc(b1-4)[Neu5Ac(a2-3)]Gal(b1-4)Glc
# How it was run: as §1
# [15] = biological target: Neu5Ac(a2-3)Gal(b1-3)GlcNAc(b1-3)Gal(b1-4)Glc
# How it was run: as §1
# [16] = biological target: Neu5Ac(a2-3)Gal(b1-3)[Neu5Ac(a2-6)]GalNAc
# How it was run: as §1
# [17] = biological target: Neu5Ac(a2-3)Gal(b1-4)GlcNAc6S(b1-3)Gal6S(b1-3)GlcNAc6S
# How it was run: as §1
# [18] = biological target: Neu5Ac(a2-3)Gal(b1-4)[Fuc(a1-3)]GlcNAc(b1-3)Gal
# How it was run: as §1
# [19] = biological target: Neu5Ac(a2-6)Gal(b1-4)GlcNAc(b1-2)Man(a1-3)[Neu5Ac(a2-6)Gal(b1-4)GlcNAc(b1-2)Man(a1-6)]Man(b1-4)GlcNAc(b1-4)GlcNAc
# How it was run: as §1
# [20] = biological target: Neu5Ac(a2-6)Gal(b1-4)GlcNAc(b1-3)[Neu5Ac(a2-6)Gal(b1-4)GlcNAc(b1-6)]Gal(b1-4)Glc
# How it was run: as §1
binder,measurement,setting,value
B1,glycan array binding signal (z-score),[1],0.092
same,glycan array binding signal (z-score),[2],-0.064
same,glycan array binding signal (z-score),Fuc(a1-6)GlcNAc,-0.091
same,glycan array binding signal (z-score),[3],-0.091
same,glycan array binding signal (z-score),Gal(b1-3)GlcNAc,-0.088
same,glycan array binding signal (z-score),[4],0.102
same,glycan array binding signal (z-score),Gal3S(b1-4)GlcNAc,-0.071
same,glycan array binding signal (z-score),Glc(a1-2)Glc(a1-2)Glc,-0.135
same,glycan array binding signal (z-score),Glc(a1-4)Glc(a1-6)Glc,0.413
same,glycan array binding signal (z-score),Glc(a1-6)Glc(a1-6)Glc,-0.113
same,glycan array binding signal (z-score),[5],1.33
same,glycan array binding signal (z-score),[6],5.34
same,glycan array binding signal (z-score),[7],13.4
same,glycan array binding signal (z-score),Glc(b1-3)Glc(b1-4)Glc,-0.135
same,glycan array binding signal (z-score),[8],-0.135
same,glycan array binding signal (z-score),[9],0.216
same,glycan array binding signal (z-score),GlcA(b1-3)Gal,-0.06
same,glycan array binding signal (z-score),[10],-0.078
same,glycan array binding signal (z-score),GlcNAc(b1-3)Gal(b1-4)Glc,-0.029
same,glycan array binding signal (z-score),[11],-0.004
same,glycan array binding signal (z-score),[12],-0.113
same,glycan array binding signal (z-score),[13],-0.091
same,glycan array binding signal (z-score),[14],-0.039
same,glycan array binding signal (z-score),[15],-0.091
same,glycan array binding signal (z-score),[16],-0.069
same,glycan array binding signal (z-score),[17],-0.054
same,glycan array binding signal (z-score),[18],-0.091
same,glycan array binding signal (z-score),[19],-0.091
same,glycan array binding signal (z-score),[20],-0.091

# — the supplement of paper PMC8728848
